Values without a mark were called inactive. Inconclusive results are not listed. Active and inactive are the calls of the source. Unless noted, calls follow the shape of the dose curve; as a rule, active = well fitted curve in the direction sought with a large enough effect; inconclusive = small, poorly fitted or top-dose-only effect, or another doubt; inactive = no such curve, though single readings can be large; an effect the other way counts as inactive or inconclusive.

Assay [1] addresses Lysosomal acid glucosylceramidase (Homo sapiens) (UniProt P04062). Description: Glucocerebrosidase-p2 (AID 348; in the data active = potency below about 10 µM; also: potency is read from the fitted curve at half-maximal effect). As to conditions: purified GBA, blue fluorogenic substrate, 40 min. In a few lines:
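Normal human glucocerebrosidase (0.2 nM) with blue fluorogenic substrate (80 uM final) in citrate/phosphate pH 5.9 with 10mM sodium taurocholate, 0.01% tween-20; 40 min RT, NaOH/glycine stop; fluorescence Ex 365/Em 440; AC50 from a titration from 0.6 nM upwards.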

A short description of assay [2]: AP1 Signaling Pathway (AID 357; active = well fitted curve in either direction with a large enough effect, not every such curve was filed as active;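 also: ME-180 reporter cells stimulated with EGF at its EC50 level; % is scaled to controls: 0 for no effect and ±100 for the full control effect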). As to conditions: ME-180 AP-1-bla reporter, EGF-induced, beta-lactamase ratio, 5 h; at 7.69 µM (top of the series) unless noted. In a few lines:
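Titration-series screen for positive or negative modulators of EC50 EGF-induced signaling in ME-180 cells carrying an AP-1-driven beta-lactamase reporter. After 5 hours at 37 degrees Celsius, CCF4 460nm/530nm emission ratio gave %Activity; AC50 values derived.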

For assay [3], the target named is Cytochrome P450 1A2 (Homo sapiens) (UniProt P05177). Description: p450-cyp1a2 (AID 410; calls by dose curve; also: potency is read from the fitted curve at half-maximal effect). Summed up: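 O-Demethylation of luciferin 6' methyl ether by human CYP1A2 is monitored as luciferase luminescence. Substrate sits at Km (100uM); enzyme is 20nM. Values are scaled to 57 uM furafylline as maximal inhibition.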
Assay [4] is described as follows: NFAT Signaling Pathway (AID 444; active = well fitted curve in either direction with a large enough effect, not every such curve was filed as active;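 also: carbachol stimulus at about its EC50 of 1 µM final; % is scaled to controls: 0 for no effect and ±100 for the full control effect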). Particulars: Jurkat NFAT-bla M1, carbachol, beta-lactamase ratio, 5 h; at 7.69 µM (top of the series) unless noted. Summed up: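 Jurkat cells with NFAT-driven β-lactamase reporter and co-expressed M1 receptor, stimulated with carbachol (final 1 uM, ~EC50), compound titration, 5 h at 37 °C. CCF4 loaded 1 h at RT; 460/530 nm ratio gave %activity and AC50.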

The nature of assay [5]: Stat Signaling Pathway (AID 446; active = well fitted curve in either direction with a large enough effect, not every such curve was filed as active;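 also: ME-180 cervical cancer cells given 40 pM IL-6 alongside compound; SIE-controlled beta-lactamase reporter measured as 460/530 nm FRET emission ratio; % is scaled to controls: 0 for no effect and ±100 for the full control effect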). As to conditions: ME-180 SIE beta-lactamase reporter, IL-6 stimulated, 5 h; at 7.69 µM (top of the series) unless noted. In a few lines:
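Compound effects on IL-6-induced STAT reporter activity were measured in ME-180 cells. After overnight culture, cells were co-treated with 40 pM IL-6 for 5 hrs before beta-lactamase substrate loading at room temperature.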

In assay [6] the target is Glucocorticoid receptor (Homo sapiens) (UniProt P04150). As to the kind of experiment: GR-GFP Redistribution (AID 450;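 active = compounds whose dose series gives a full or clear partial fitted curve of increased nuclear translocation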; also: potency is read from the fitted curve at half-maximal effect). As to conditions: U2OS GR-GFP nuclear translocation, laser cytometry, 2 h.
For assay [7] the target is unchanged. As to the kind of experiment: GR-EFC Redistribution (AID 451; calls by dose curve; also: potency is read from the fitted curve at half-maximal effect). As to conditions: CHO-K1 GR-EFC translocation, beta-gal luminescence, 2 h. Summed up: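 CHO-K1 cells expressing nuclear EA and GR-ED fragments of b-gal; compounds titrated up to 46 uM final, 2 h at 37 C. GR nuclear translocation read as complemented b-gal luminescence after 1 h RT detection.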
For assay [8], the target named is Cytochrome P450 3A4 (Homo sapiens) (UniProt P08684). As to the kind of experiment: qHTS Assay for Activators of Cytochrome P450 3A4 (AID 885). Also: nearly all actives have a fitted effect of over 65% in size. Summed up:
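CYP3A4 activity: Luciferin-PPXE O-dealkylation, 25uM substrate, 200mM KPO4, RT throughout. Read-out is luciferase luminescence; higher values reflect activation.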
Background: In qHTS, concentration-response curves come from the screen itself.

Assay [9] addresses Dual specificity protein kinase CLK4 (Homo sapiens) (UniProt Q9HAZ1). Description: qHTS Assay for Inhibitors of CDC-like Kinase 4 (Kinase-Glo Assay) (AID 1770). Also: % is scaled to controls: 0 for no effect and ±100 for the full control effect; nearly all actives have a fitted effect of over 65% in size. Summed up:
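Luminescent ATP-depletion read-out (Kinase-Glo) after 4.5 h room-temperature reaction of Clk4 (25 nM final) with RS peptide (100 uM) and ATP (1 uM), pH 7.5 Tris buffer with MgCl2 and DTT.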

Assay [10] has the same target. Description: qHTS Assay for Inhibitors of CDC-like Kinase 4 (ADP-Glo Assay) (AID 1771). Also: % is scaled to controls: 0 for no effect and ±100 for the full control effect; nearly all actives have a fitted effect of over 70% in size. Summed up: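 Compounds are pin-transferred onto substrate mix (100 uM RS peptide, 1 uM ATP), then 25 nM Clk4 is added. After 1 hr at room temperature, ADP-Glo reagent runs 45 min, detection reagent 30 min, then luminescence is read.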
Assay [11] shares this target. Description: qHTS Assay for Inhibitors of CDC-like Kinase 4 (ADP-FP Assay) (AID 1795).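 Also: recombinant human CLK4 phosphorylating RS repeat peptide at 1 µM ATP; % is scaled to controls: 0 for no effect and ±100 for the full control effect; nearly all actives have a fitted effect of over 60% in size.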 Summed up:
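Kinase activity was measured as ADP production using Transcreener orange tracer (4 nM) and ADP antibody (1 ug/mL) fluorescence polarization, with ADP calculated from a calibration curve. The 1 h reaction contained 6.25 nM Clk4, 1 uM ATP and 100 uM RS peptide at pH 7.5 with Mg2+.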

In assay [12] the target is Ubiquitin carboxyl-terminal hydrolase 1 (Homo sapiens) (UniProt O94782). Description: Inhibitors of USP1/UAF1: Pilot qHTS (AID 504865).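 Also: rhodamine fluorescence freed from ubiquitin-rhodamine substrate followed over time; top concentration of the series differs between compounds; % is scaled to controls: 0 for no effect and ±100 for the full control effect; nearly all actives have a fitted effect of over 35% in size.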 In a few lines:
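Deubiquitinase activity followed as kinetic rhodamine fluorescence release from 150 nM Ub-Rho. 1 nM USP1/UAF1 with compound, after 15 min room-temperature preincubation, in HEPES pH 7.8 buffer containing TCEP, EDTA, BSA and Tween-20.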

Assay [13] in a line: Counterscreen qHTS for small molecule stabilizers of the endoplasmic reticulum resident proteome: GLuc-NoTag assay (AID 1508627).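 Also: 0% = thapsigargin alone and -100% = DMSO vehicle control.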 In a few lines:
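Counterscreen line: SH-SY5Y-GLuc-NoTag. Seed, 5 h; compound, 19 h; thapsigargin 100 nM, 4 h; 37C/5% CO2. Readout: secreted GLuc luminescence, coelenterazine 0.07x final, no lysis.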
On the technique in general: The purpose of a counterscreen is to sort out artefacts and off-target activity.

The target in assay [14] is Mitogen-activated protein kinase 10 (Mus musculus) (UniProt Q61831). Description: JNK3 AlphaScreen Assay (AID 530; active = well fitted curve in either direction with a large enough effect, not every such curve was filed as active;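 also: kinase came from lysate of stimulated human HepG2 cells; signal reports phosphorylation of biotinylated GST-cJun 1-79 at Ser73 with 10 µM ATP; % is scaled to controls: 0 for no effect and ±100 for the full control effect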). In a few lines:
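Activity was read by AlphaScreen after JNK3-containing HepG2 lysate (cytokine pre-activated) phosphorylated biotinylated GST-cJun with 10 uM ATP at room temperature. Phospho-Ser73 cJun antibody with Protein-A acceptor beads provided detection.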

In assay [15] the target is 3',5'-cyclic-AMP phosphodiesterase 4B (Homo sapiens) (UniProt Q07343). Description: qHTS Assay for Inhibitors of PDE-IV (AID 607; active = well fitted activation curve with a large enough effect in the main read-out, with a control signal flat, not every such curve was filed as active; also: % of control where 0% means no effect). In a few lines: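 ACTOne HEK293 cells carry a modified cAMP-gated CNG channel and express endogenous PDE4; plated 1000 cells/well, compounds up to 22.9 uM final. Membrane-potential dye fluorescence (ex 535/em 590) was read; parental cells received 10 uM forskolin + 100 uM RO 20-1724.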

The nature of assay [16]: qHTS Assay for Identification of Small Molecule Agonists for Hypoxia Response Element Signaling Pathway (AID 914; active = well fitted activation curve with a large enough effect in the signal ratio, with a control signal flat, not every such curve was filed as active; the % refers to the signal ratio; also: % of control where 0% means no effect). Particulars: ME-180 (cervical carcinoma) HRE-bla reporter, beta-lactamase ratio, CoCl2, 17 h; activation: hits give high values. Summed up: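 Read-out: CCF4 FRET ratio of 460nm to 530nm emission (excitation 405nm) after 2.5 hours at room temperature, taken from HRE-bla ME-180 cells that had been exposed to compound and EC50 CoCl2 for 17 hours.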

The nature of assay [17]: Confirmatory qHTS for small molecule stabilizers of the endoplasmic reticulum resident proteome: Secreted ER Calcium Modulated Protein (SERCaMP) assay (AID 1508628). Also: potency is read from the fitted curve at half-maximal effect; nearly all actives have a fitted effect of over 40% in size. In a few lines:
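Reporter secretion upon ER calcium depletion (100 nM thapsigargin, 4 h, 37C) is measured as medium luminescence with coelenterazine, after 16 h compound pretreatment of SH-SY5Y-GLuc-SERCaMP cells; primary at three concentrations up to 38.3 uM, follow-up at 11 (up to 76.6 uM).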

Assay [18] in a line: Cell Viability qHTS for small molecule stabilizers of the endoplasmic reticulum resident proteome (AID 1508629). As to conditions: cell viability counter-screen, 100 nM thapsigargin for final 4 h.
Assay [19] deals with Cytochrome P450 2C9 (Homo sapiens) (UniProt P11712). As to the kind of experiment: qHTS Assay for Inhibitors and Substrates of Cytochrome P450 2C9 (AID 883). Also: potency is read from the fitted curve at half-maximal effect; nearly all actives have a fitted effect of over 60% in size. Summed up:
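Human CYP2C9 (10nM) with Luciferin-H at 100uM (its KM) in 25mM KPO4; compound preincubated 10 min at 37C, then NADPH regeneration for 60 min at 37C. Luciferin read by luminescence after detection reagent; normalized to 57uM sulphaphenazole as full inhibition.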

Sequence of Glucocorticoid receptor (Homo sapiens) (P04150 whole entry, looked up, the tested form may be a part): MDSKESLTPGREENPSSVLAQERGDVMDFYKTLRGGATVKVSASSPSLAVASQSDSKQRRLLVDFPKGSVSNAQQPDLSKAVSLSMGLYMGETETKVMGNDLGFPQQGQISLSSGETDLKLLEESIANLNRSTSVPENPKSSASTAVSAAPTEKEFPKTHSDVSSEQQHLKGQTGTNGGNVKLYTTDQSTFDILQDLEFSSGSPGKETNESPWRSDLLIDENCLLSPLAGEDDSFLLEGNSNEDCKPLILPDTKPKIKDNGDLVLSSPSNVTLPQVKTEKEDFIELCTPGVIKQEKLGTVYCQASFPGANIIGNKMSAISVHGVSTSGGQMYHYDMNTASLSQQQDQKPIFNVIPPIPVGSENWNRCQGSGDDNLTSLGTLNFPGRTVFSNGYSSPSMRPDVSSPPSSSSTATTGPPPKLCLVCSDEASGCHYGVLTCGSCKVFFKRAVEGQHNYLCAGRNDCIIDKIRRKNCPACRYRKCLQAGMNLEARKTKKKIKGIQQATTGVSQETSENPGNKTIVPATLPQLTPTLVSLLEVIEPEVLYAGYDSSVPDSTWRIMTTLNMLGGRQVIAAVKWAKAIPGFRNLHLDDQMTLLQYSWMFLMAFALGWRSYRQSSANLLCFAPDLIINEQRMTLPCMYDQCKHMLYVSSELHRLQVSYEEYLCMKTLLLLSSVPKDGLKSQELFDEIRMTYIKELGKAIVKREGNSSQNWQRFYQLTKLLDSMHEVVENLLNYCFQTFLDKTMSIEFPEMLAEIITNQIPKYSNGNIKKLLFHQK
Sequence of Dual specificity protein kinase CLK4 (Homo sapiens) (Q9HAZ1 whole entry, looked up): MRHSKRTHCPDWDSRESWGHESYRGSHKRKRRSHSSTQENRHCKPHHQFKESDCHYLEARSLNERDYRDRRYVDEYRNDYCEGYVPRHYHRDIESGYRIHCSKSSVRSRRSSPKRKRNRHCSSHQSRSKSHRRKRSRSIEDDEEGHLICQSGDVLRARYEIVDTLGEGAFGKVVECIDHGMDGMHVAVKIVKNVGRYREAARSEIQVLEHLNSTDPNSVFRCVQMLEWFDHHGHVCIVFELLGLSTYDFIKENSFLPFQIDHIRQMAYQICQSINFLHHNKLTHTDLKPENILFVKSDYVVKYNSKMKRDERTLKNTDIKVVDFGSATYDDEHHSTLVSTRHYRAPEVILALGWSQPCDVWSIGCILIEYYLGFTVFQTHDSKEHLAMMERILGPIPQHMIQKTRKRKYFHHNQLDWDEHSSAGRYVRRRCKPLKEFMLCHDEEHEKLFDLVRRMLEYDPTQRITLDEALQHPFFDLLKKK
Sequence of Lysosomal acid glucosylceramidase (Homo sapiens) (P04062 whole entry, looked up): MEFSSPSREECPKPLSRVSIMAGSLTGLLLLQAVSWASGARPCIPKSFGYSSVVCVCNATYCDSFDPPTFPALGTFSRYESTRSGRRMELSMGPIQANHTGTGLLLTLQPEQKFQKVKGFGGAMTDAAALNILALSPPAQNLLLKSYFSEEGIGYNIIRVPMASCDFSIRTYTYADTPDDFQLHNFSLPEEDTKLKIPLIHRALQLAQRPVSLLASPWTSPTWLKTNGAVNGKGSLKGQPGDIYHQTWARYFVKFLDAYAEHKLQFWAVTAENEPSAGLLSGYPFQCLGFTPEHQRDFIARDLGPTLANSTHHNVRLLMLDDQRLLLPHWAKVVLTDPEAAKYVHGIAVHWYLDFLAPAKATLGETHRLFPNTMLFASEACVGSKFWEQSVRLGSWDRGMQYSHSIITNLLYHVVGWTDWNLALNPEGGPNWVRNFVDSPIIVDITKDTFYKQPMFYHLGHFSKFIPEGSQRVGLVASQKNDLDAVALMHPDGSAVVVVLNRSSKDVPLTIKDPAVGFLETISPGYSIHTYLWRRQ
Sequence of Cytochrome P450 3A4 (Homo sapiens) (P08684 whole entry, looked up): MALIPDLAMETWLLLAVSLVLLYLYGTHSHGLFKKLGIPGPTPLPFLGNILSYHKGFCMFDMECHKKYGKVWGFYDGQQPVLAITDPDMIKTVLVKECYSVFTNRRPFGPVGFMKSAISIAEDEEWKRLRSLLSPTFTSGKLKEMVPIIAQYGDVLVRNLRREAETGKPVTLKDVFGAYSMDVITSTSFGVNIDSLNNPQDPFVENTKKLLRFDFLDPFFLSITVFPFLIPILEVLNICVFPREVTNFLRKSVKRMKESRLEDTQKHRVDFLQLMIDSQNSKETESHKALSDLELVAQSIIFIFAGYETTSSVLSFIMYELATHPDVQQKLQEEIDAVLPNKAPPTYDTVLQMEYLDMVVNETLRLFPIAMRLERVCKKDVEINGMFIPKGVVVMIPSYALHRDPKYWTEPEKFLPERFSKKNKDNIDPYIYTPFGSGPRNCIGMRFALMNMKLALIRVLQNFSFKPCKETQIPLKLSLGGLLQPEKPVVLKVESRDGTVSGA
Sequence of Cytochrome P450 1A2 (Homo sapiens) (P05177 whole entry, looked up): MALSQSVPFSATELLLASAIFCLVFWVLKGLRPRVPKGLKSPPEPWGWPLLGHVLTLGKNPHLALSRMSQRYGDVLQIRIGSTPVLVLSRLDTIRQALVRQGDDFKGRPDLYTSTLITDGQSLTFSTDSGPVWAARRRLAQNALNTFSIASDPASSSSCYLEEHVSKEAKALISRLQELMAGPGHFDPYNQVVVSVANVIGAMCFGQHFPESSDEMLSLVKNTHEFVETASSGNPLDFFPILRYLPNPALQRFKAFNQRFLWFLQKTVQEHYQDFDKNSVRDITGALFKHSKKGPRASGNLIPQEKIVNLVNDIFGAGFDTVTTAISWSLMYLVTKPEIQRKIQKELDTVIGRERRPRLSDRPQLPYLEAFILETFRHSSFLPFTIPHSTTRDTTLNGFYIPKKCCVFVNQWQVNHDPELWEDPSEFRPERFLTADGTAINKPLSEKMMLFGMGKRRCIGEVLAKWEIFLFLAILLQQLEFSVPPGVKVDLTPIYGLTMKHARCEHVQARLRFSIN
Sequence of Ubiquitin carboxyl-terminal hydrolase 1 (Homo sapiens) (O94782 whole entry, looked up): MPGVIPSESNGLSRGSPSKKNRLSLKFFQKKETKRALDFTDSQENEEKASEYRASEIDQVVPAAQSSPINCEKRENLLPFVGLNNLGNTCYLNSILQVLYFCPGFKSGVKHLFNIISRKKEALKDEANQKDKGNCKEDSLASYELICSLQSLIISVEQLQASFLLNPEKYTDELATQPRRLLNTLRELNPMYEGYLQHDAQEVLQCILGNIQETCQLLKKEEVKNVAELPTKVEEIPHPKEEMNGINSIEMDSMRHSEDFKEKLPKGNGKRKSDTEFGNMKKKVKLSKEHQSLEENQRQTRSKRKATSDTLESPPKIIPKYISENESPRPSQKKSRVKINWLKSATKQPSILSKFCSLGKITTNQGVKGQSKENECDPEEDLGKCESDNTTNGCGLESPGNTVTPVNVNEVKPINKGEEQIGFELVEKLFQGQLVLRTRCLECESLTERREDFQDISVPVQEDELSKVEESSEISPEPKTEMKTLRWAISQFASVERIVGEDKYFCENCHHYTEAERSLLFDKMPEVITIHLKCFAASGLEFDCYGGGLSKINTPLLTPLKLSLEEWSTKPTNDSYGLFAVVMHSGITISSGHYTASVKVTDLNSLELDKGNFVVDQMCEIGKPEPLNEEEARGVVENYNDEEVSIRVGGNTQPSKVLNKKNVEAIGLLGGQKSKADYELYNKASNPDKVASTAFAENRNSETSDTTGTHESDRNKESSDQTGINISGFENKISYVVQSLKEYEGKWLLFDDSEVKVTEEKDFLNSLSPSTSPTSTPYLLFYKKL
Sequence of 3',5'-cyclic-AMP phosphodiesterase 4B (Homo sapiens) (Q07343 whole entry, looked up): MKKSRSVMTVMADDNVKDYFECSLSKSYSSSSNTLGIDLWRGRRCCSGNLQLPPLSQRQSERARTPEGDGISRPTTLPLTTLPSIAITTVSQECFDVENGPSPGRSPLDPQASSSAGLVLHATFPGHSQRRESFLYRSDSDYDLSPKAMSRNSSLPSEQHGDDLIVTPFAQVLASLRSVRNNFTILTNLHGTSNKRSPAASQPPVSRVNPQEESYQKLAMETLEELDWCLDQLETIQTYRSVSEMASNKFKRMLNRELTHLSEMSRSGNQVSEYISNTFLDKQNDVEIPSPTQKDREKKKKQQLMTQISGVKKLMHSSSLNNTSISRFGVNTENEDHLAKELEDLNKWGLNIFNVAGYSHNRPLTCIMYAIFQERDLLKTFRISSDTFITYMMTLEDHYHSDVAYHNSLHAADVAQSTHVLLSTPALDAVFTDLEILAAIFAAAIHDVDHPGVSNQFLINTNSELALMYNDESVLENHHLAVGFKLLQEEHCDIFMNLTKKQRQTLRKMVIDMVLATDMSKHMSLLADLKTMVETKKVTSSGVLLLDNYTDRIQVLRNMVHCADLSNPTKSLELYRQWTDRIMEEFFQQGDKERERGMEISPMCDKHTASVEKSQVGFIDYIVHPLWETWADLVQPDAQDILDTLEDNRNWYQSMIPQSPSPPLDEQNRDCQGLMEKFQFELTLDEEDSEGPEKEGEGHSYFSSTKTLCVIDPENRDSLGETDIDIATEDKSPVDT
Sequence of Cytochrome P450 2C9 (Homo sapiens) (P11712 whole entry, looked up): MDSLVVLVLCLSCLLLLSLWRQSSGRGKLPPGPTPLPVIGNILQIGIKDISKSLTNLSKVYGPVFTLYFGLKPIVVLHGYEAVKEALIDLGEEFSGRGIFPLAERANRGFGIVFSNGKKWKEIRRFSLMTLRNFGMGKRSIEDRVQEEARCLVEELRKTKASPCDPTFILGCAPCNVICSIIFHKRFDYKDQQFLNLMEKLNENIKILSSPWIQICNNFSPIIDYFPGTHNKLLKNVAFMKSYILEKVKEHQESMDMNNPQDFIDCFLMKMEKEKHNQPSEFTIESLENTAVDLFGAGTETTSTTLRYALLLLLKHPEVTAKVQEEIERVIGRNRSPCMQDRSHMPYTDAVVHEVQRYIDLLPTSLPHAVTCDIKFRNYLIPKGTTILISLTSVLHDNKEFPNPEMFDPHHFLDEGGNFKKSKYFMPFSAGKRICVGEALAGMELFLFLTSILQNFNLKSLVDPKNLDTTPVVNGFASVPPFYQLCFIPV

Consider `Cn1cc(-c2nc3cncnc3n(-c3ccccc3)c2=O)c2ccccc21`, for which the Potency is more than 11.4 µM in [1], 1.58 µM (active) in assay [3], more than 9.22 µM in assay [6] and more than 46 µM in assay [7]. For the same compound, the activity change, negative = inhibition is -24% in [2] and 11.2% in assay [4]. Further, the activity, negative = inhibition in assay [5] is -2.15%. In addition, the Potency result in assay [8], in assay [9], in [10], in assay [11], in assay [12] and in [13] was “inactive” in each case.

Consider `CN1CCN(c2nc(-c3ccccc3C(F)(F)F)nc3ccccc23)CC1`, for which the Potency in assay [1] was more than 11.4 µM; in [3], 10 µM (active); in [6], more than 46 µM; in assay [7], more than 46 µM; in assay [17], 14.1 µM (active). Moreover, in assay [4], the activity change, negative = inhibition is -6.69%. For the same compound, in assay [5], the activity, negative = inhibition is -4.43%. Besides, the compound was classed as inactive in assay [14]. Also, the Potency result in assay [15], in assay [8], in assay [9], in assay [10], in [11] and in assay [12] was “inactive” each time. Moreover, the activation in [16] is -4.44%. In addition, the max response in assay [18] was 16.6%.

For `COCCn1c(=O)c(-c2cc(F)cc(F)c2)nc2cnc(N3CCNCC3)nc21`, the Potency in assay [1] is more than 11.4 µM; in assay [3], 6.31 µM (active); in [6] it was more than 9.22 µM; in assay [7], more than 46 µM; in assay [19], 1.26 µM (active). Moreover, the call in assay [14] was inactive. Further, the Potency entry in [15], in assay [8] and in [13] was “inactive” in each case.

These data come from PubChem BioAssay (NCATS).
